# From PubChem BioAssay (NCATS)
# Inconclusive results are not listed. Unmarked numbers belong to inactive results. Activity calls are given as the source filed them. Calls come from the whole dose curve; as a rule, active = well fitted curve in the direction sought with a large enough effect; inconclusive = small, poorly fitted or top-dose-only effect, or another doubt; inactive = no such curve, though single readings can be large; an effect the other way counts as inactive or inconclusive.
# System: not listed separately
# Test: qHTS to identify inhibitors of the type 1 interferon - major histocompatibility complex class I in skeletal muscle: primary screen against the NCATS Pharmaceutical Collection (AID 1347407);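 note: luminescence of HiBiT knocked into endogenous HLA-B as interferon-induced MHC class I level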; for activity change, negative = inhibition: % is set by controls: 0 for no effect and ±100 for the full control effect
# Details: human skeletal muscle cells, IFN-b-induced MHC-I HiBiT luminescence, 24 h; series mostly up to 45.9 µM; activity change, negative = inhibition: at the top concentration
# Summary of the method: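 Immortalized human myoblasts (C25cl48) with HiBiT knocked into endogenous HLA-B*08:01 were stimulated with 4 ng/ml IFN-beta and treated with compounds (8-point, 1:5, top 46 uM final) for 24 h at 37 C; HiBiT lytic luminescence read.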
# Potency is the fitted concentration of half-maximal effect.
Structure (SMILES),"activity change, negative = inhibition",Potency
NCCNC(=O)c1ccc(Cl)cn1,-1.32%,
COc1ccc(C(=O)c2ccccc2)c(O)c1,-3.97%,
OC[C@H]1O[C@@H]2O[C@H]3[C@H](O)[C@@H](O)[C@@H](O[C@H]4[C@H](O)[C@@H](O)[C@@H](O[C@H]5[C@H](O)[C@@H](O)[C@@H](O[C@H]6[C@H](O)[C@@H](O)[C@@H](O[C@H]7[C@H](O)[C@@H](O)[C@@H](O[C@H]8[C@H](O)[C@@H](O)[C@@H](O[C@H]1[C@H](O)[C@H]2O)O[C@@H]8CO)O[C@@H]7CO)O[C@@H]6CO)O[C@@H]5CO)O[C@@H]4CO)O[C@@H]3CO,15.2%,
CC(C)[C@@H]1CC[C@@H](C)CC1=O,-0.327%,
O=C(O)C1(C(=O)O)CCC1.[NH2-].[NH2-].[Pt+2],1.28%,
O=C1C(=O)c2ccccc2C(O)=C1C1CCC(c2ccc(Cl)cc2)CC1 (configuration not stated),-2.81%,
NS(=O)(=O)Cc1noc2ccccc12,30.4%,
NC(=O)n1c(O)c(C(=O)c2cccs2)c2cc(Cl)ccc21,-28.2%,
CN1CCN(c2c(F)cc3c(=O)c(C(=O)O)cn4c3c2SCC4)CC1,-15.7%,
O=C(c1ccc(F)cc1)C1CCN(CCn2c(=S)[nH]c3ccccc3c2=O)CC1,-9.86%,
CCNC(=O)NCc1cccc(Cl)c1,-7.86%,
CC(C)Cc1ccc(CC(=O)O)cc1,-10.2%,
CN(C)CCOC(c1ccc(Cl)cc1)c1ccccn1 (configuration not stated),-6.74%,
CCOc1ccccc1C(N)=O,27.9%,
CN(Cc1ccc(C(C)(C)C)cc1)Cc1cccc2ccccc12,-5.07%,
CCCCNc1ccc(C(=O)OCCOCCOCCOCCOCCOCCOCCOCCOCCOC)cc1,-1.72%,
C=C[C@@]1(C)CC(=O)[C@]2(O)[C@@]3(C)[C@@H](O)CCC(C)(C)[C@@H]3[C@H](O)[C@H](OC(C)=O)[C@@]2(C)O1,-26.7%,
CC(C)CCCC(C)N (configuration not stated),-2.74%,

Structure (SMILES),"activity change, negative = inhibition",Potency
FC(F)(F)C(F)(F)C(F)(F)C(F)(F)C(F)(F)C(F)(F)C(F)(F)C(F)(F)Br,-10.5%,
O=C(Nc1ccccc1)OCC(CN1CCCCC1)OC(=O)Nc1ccccc1 (configuration not stated),-19.8%,
O=C(CN1CCN(Cc2ccc3c(c2)OCO3)CC1)N1c2ccccc2Sc2ccccc21,-8.93%,
CCCCCCCCCCC[C@@H](C[C@@H]1OC(=O)[C@H]1CCCCCC)OC(=O)[C@H](CC(C)C)NC=O,-23.9%,
CCNC(=O)/C=C/c1cccc(Br)c1,1.9%,
CCOc1ccc(NC(C)=O)cc1,-6.01%,
CC(=O)Nc1ccc(CC(=O)O)cc1,6.06%,
C[C@@]12C(=O)OC(=O)[C@]1(C)C1CCC2O1,,13.3 µM (active)
O=S(c1cc(Cl)cc(Cl)c1O)c1cc(Cl)cc(Cl)c1O,1.78%,
Cc1ccc2c(Br)cc(Br)c(O)c2n1,-18%,
CCC1NC(=O)c2cc(S(N)(=O)=O)c(Cl)cc2N1 (configuration not stated),-17.8%,
CC1(C)OC[C@@H]2O[C@@]3(C(=O)O)OC(C)(C)O[C@H]3[C@@H]2O1,4.03%,
Cn1c(=O)c2[nH]c(Br)nc2n(C)c1=O,0.593%,
Cc1ccccc1OCC(O)CO (configuration not stated),-7.3%,
NC(=O)c1ccccc1O,-2.24%,
CN(C)CCOC(=O)C(c1ccccc1)C1(O)CCCC1 (configuration not stated),-2.19%,
O=C(NC1CCN(CCc2c[nH]c3ccccc23)CC1)c1ccccc1,0.841%,
CN(C)CCN1C(=O)c2ccccc2N(C)c2ccccc21,-12.9%,

# Target: Protein phosphatase 1D (Homo sapiens) (UniProt O15297)
# Test: RapidFire Mass Spectrometry qHTS Assay for Modulators of WT P53-Induced Phosphatase 1 (WIP1) (AID 1347424);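 note: amount of dephosphorylated VEPPL-S-QETFS peptide product formed by WIP1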;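 for activity change, negative = inhibition: plate controls were DMSO wells for no effect and GSK830371 inhibitor control at 10 µM for full effect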
# Details: WIP1 dephosphorylation of phosphopeptide, RapidFire MS; series mostly up to 63 µM; activity change, negative = inhibition: at the top concentration
# Summary of the method: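 WIP1 (10 nM final) was preincubated 1 h at room temperature with compounds in Tris-HCl pH 7.5, 30 mM MgCl2, TCEP, EGTA, BSA; 2 uM VEPPL-pS-QETFS phosphopeptide was added for 5 min, quenched with formic acid, and dephosphorylated product quantified by RapidFire MS.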
# Protein phosphatase 1D (Homo sapiens), sequence (O15297 whole entry, looked up): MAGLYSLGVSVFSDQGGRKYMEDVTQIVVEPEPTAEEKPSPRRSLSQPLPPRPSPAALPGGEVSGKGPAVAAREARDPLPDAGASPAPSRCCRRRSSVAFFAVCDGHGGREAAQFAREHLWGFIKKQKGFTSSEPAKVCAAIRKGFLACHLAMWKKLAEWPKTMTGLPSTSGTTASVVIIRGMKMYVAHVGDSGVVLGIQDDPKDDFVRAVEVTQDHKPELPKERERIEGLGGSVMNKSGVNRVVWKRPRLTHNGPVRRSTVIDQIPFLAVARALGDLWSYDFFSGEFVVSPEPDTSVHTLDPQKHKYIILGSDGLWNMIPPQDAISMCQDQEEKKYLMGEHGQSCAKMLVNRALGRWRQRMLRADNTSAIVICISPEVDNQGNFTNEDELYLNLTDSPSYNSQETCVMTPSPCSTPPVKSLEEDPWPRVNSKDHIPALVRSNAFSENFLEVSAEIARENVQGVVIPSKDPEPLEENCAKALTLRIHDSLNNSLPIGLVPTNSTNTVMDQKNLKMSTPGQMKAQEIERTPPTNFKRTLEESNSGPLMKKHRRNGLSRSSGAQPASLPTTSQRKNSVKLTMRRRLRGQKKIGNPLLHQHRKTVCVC
Structure (SMILES),"activity change, negative = inhibition",Potency
NCCNC(=O)c1ccc(Cl)cn1,-6.56%,
COc1ccc(C(=O)c2ccccc2)c(O)c1,16.7%,
OC[C@H]1O[C@@H]2O[C@H]3[C@H](O)[C@@H](O)[C@@H](O[C@H]4[C@H](O)[C@@H](O)[C@@H](O[C@H]5[C@H](O)[C@@H](O)[C@@H](O[C@H]6[C@H](O)[C@@H](O)[C@@H](O[C@H]7[C@H](O)[C@@H](O)[C@@H](O[C@H]8[C@H](O)[C@@H](O)[C@@H](O[C@H]1[C@H](O)[C@H]2O)O[C@@H]8CO)O[C@@H]7CO)O[C@@H]6CO)O[C@@H]5CO)O[C@@H]4CO)O[C@@H]3CO,2.13%,
CC(C)[C@@H]1CC[C@@H](C)CC1=O,7.91%,
O=C(O)C1(C(=O)O)CCC1.[NH2-].[NH2-].[Pt+2],,11.2 µM (active)
O=C1C(=O)c2ccccc2C(O)=C1C1CCC(c2ccc(Cl)cc2)CC1 (configuration not stated),-0.846%,
NS(=O)(=O)Cc1noc2ccccc12,2.18%,
NC(=O)n1c(O)c(C(=O)c2cccs2)c2cc(Cl)ccc21,-25.1%,
CN1CCN(c2c(F)cc3c(=O)c(C(=O)O)cn4c3c2SCC4)CC1,1.09%,
O=C(c1ccc(F)cc1)C1CCN(CCn2c(=S)[nH]c3ccccc3c2=O)CC1,-9.9%,
CCNC(=O)NCc1cccc(Cl)c1,13.4%,
CC(C)Cc1ccc(CC(=O)O)cc1,-4.93%,
CN(C)CCOC(c1ccc(Cl)cc1)c1ccccn1 (configuration not stated),-4.33%,
CCOc1ccccc1C(N)=O,0.264%,
CN(Cc1ccc(C(C)(C)C)cc1)Cc1cccc2ccccc12,6.26%,
CCCCNc1ccc(C(=O)OCCOCCOCCOCCOCCOCCOCCOCCOCCOC)cc1,12.7%,
C=C[C@@]1(C)CC(=O)[C@]2(O)[C@@]3(C)[C@@H](O)CCC(C)(C)[C@@H]3[C@H](O)[C@H](OC(C)=O)[C@@]2(C)O1,1.58%,
CC(C)CCCC(C)N (configuration not stated),-1.15%,

Structure (SMILES),"activity change, negative = inhibition",Potency
FC(F)(F)C(F)(F)C(F)(F)C(F)(F)C(F)(F)C(F)(F)C(F)(F)C(F)(F)Br,32.5%,
O=C(Nc1ccccc1)OCC(CN1CCCCC1)OC(=O)Nc1ccccc1 (configuration not stated),18%,
O=C(CN1CCN(Cc2ccc3c(c2)OCO3)CC1)N1c2ccccc2Sc2ccccc21,29.9%,
CCCCCCCCCCC[C@@H](C[C@@H]1OC(=O)[C@H]1CCCCCC)OC(=O)[C@H](CC(C)C)NC=O,37.6%,
CCNC(=O)/C=C/c1cccc(Br)c1,-6.07%,
CCOc1ccc(NC(C)=O)cc1,-3.78%,
CC(=O)Nc1ccc(CC(=O)O)cc1,5.75%,
C[C@@]12C(=O)OC(=O)[C@]1(C)C1CCC2O1,6.52%,
O=S(c1cc(Cl)cc(Cl)c1O)c1cc(Cl)cc(Cl)c1O,,31.6 µM (active)
Cc1ccc2c(Br)cc(Br)c(O)c2n1,0.889%,
CCC1NC(=O)c2cc(S(N)(=O)=O)c(Cl)cc2N1 (configuration not stated),-6.95%,
CC1(C)OC[C@@H]2O[C@@]3(C(=O)O)OC(C)(C)O[C@H]3[C@@H]2O1,1.75%,
Cn1c(=O)c2[nH]c(Br)nc2n(C)c1=O,-0.451%,
Cc1ccccc1OCC(O)CO (configuration not stated),-6.85%,
NC(=O)c1ccccc1O,4.38%,
CN(C)CCOC(=O)C(c1ccccc1)C1(O)CCCC1 (configuration not stated),3.89%,
O=C(NC1CCN(CCc2c[nH]c3ccccc23)CC1)c1ccccc1,-5.21%,
CN(C)CCN1C(=O)c2ccccc2N(C)c2ccccc21,-2.33%,
